More than one record can exist for a structure, and the calls need not agree. The source made the active and inactive calls. Rule for the calls: active = hit-call score of the fitted dose curve at least 0.9, where 1 is the maximum; inactive = score below 0.9.
test: ATG_EGR_CIS: Attagene CIS-FACTORIAL HepG2 Assay for human Early Growth Response 1 (EGR1) (AID 2282938); conditions: HepG2 Attagene CIS-FACTORIAL EGR reporter mRNA; actives raise or lower the signal
Method: ATG_CIS is a cell-based, multiplexed-readout assay that uses HepG2, a human liver cell line, with measurements taken at 24 hours after chemical dosing in a 24-well plate.ATG_EGR_CIS is one of 52 assay component(s) measured or calculated from the ATG_CIS assay. It is designed to make measurements of mRNA induction, a form of inducible reporter, as detected with fluorescence intensity signals by Reverse transcription polymerase chain reaction (RT-PCR) and Capillary electrophoresis technology.Data from the assay component ATG_EGR_CIS was analyzed into 1 assay endpoint. This assay endpoint, ATG_EGR_CIS, was analyzed with bidirectional fitting relative to DMSO as the negative control and baseline of activity. Using a type of inducible reporter, measures of mRNA for gain or loss-of-signal activity can be used to understand the reporter gene at the transcription factor-level as they relate to the gene EGR1. Furthermore, this assay endpoint can be referred to as a primary readout, because this assay has produced multiple assay endpoints where this one serves a reporter gene function. To generalize the intended target to other relatable targets, this assay endpoint is annotated to the dna binding intended target family, where the subfamily is zinc finger.
Human liver HepG2 cells are transiently transfected with multiple reporter transcription units (MRTUs) in 6-well plates using FuGene 6 reagent (Roche; 3 ml FuGene/1 mg DNA). The MRTU constructs are regulated by a cis-regulating element (promoter). […] A major difference between the CIS and TRANS system is that in CIS activities of endogenous TFs are measured, whereas the TRANS assay evaluates changes in activities of exogenous, chimeric NR-Gal4 proteins. […] At the end of 24 hour incubation, total RNA was isolated using TriZol reagent (Invitrogen). The isolated RNA is then reverse-transcribed using oligo(dT) primer and Mo-MLV reverse transcriptase (Invitrogen) with DNAse I (Ambion) treatment for 30 min. The one-tenth of the produced cDNA was amplified by PCR using Taq DNA polymerase (Invitrogen) and two reporter sequence-specific primers. The PCR products were fluorescently labeled by primer extension with 6-arboxyfluorescein (6-FAM) 5'-labeled reporter sequence-specific primer (2 min at 95 C, 20 s at 68 C and 10 min at 72 C) and these products were digested with 5U of HpaI (New England Biolabs) for 2h at 37 C. The fragments were purified using Qiaquick PCR columns (Qiagen), analyzed on an ABI 3130xL genetic analyzer (Applied Biosystems) with peak positions identified by using a set of X-rhodamine (ROX)-labeled MapMarker1000 molecular weight standards (BioVentures). The raw capillary electrophoresis data was processed using Attagraph software (Attagene).

outcome, inactive:
c1ccc(C[n+]2cccc3ccccc32)cc1
Cc1ccc(C(C)C)cc1
O=C1c2ccccc2C(=O)N1CCc1noc(-c2ccc(CN3CCCCCC3)s2)n1
O=c1[nH]sc2ccccc12
O=C1O[C@H]([C@@H](O)CO)C(O)=C1O
Cc1ccc2oc(CN(Cc3ccccc3)C(=O)Nc3c(F)cc(F)cc3F)c(-c3ccc(Cl)cc3)c2c1
COCC(C)OCC(C)OCC(C)O (stereo not given)
CC1=CC(=O)/C(=C(/C)O)C(=O)O1
CO[C@H]1/C=C/O[C@@]2(C)Oc3c(C)c(O)c4c(O)c(c(/C=N/N5CCN(C)CC5)c(O)c4c3C2=O)NC(=O)/C(C)=C\C=C\[C@H](C)[C@H](O)[C@@H](C)[C@@H](O)[C@@H](C)[C@H](OC(C)=O)[C@@H]1C
c1ccc2ccccc2c1
CCCC(=O)OCCC(C)C
CC1(C)NC(=O)N(c2ccc([N+](=O)[O-])c(C(F)(F)F)c2)C1=O
CCO[Si](CCCNC(N)=O)(OCC)OCC
O=C(O)Cn1c(=O)n(Cc2ccc(Br)cc2F)c(=O)c2ccc(Cl)cc21
Cc1c2ccccc2c(C)c2c1ccc1ccccc12
CCCCOC(=O)c1ccc(O)cc1
O=C1CCC(C2CCCCC2)CC1
CCOC(=O)O[C@H](C)OC(=O)c1ccc2c(c1)cc(C(=O)NC1CCN(C(C)C)CC1)n2Cc1cc(-c2ccc(Cl)s2)on1
C[C@]12CC[C@@H]3c4ccc(O)cc4CC[C@H]3[C@@H]1CC[C@H]2O
O=C(O)Cc1cc(I)c(Oc2ccc(O)c(I)c2)c(I)c1
O=C=NCCCCCCN=C=O
O=C(O)c1ccccc1C(=O)OCc1ccccc1
O=CCCCC=O
CCCCCCCCOC(=O)c1cc(O)c(O)c(O)c1
OCCO
CCCCCCCCCC(=O)O
CCCOC(=O)c1cc(O)c(O)c(O)c1
CCN(Cc1cccc(S(=O)(=O)O)c1)c1ccc(C(=C2C=CC(=[N+](CC)Cc3cccc(S(=O)(=O)O)c3)C=C2)c2ccccc2S(=O)(=O)[O-])cc1
CCCCCc1ccc(N)cc1

AC50, active:
NC(=O)c1nc(-c2cccc(-c3cc(F)ccc3OCC(F)(F)C(F)(F)F)c2)n[nH]1 40.2 µM
CC(=O)N1CCN(c2ccc(OC[C@H]3CO[C@](Cn4ccnc4)(c4ccc(Cl)cc4Cl)O3)cc2)CC1 11.6 µM
Clc1ccccc1C(c1ccccc1)(c1ccccc1)n1ccnc1 8.64 µM
NCc1cccc(C2CCN(C(=O)c3ccc(C#Cc4ccccc4F)o3)CC2)c1 11 µM
CC(C)(C)c1cc(/C=C2\SC(N)=NC2=O)cc(C(C)(C)C)c1O 8.13 µM
CCCCOC(=O)c1ccc(O)cc1 97.1 µM
O=C1CCC(C2CCCCC2)CC1 130 µM
Cc1occc1C(=O)Nc1ccc(C(=O)N2CCC(F)(F)/C(=C\C(=O)N3CCC(N4CCCCC4)CC3)c3ccccc32)cc1 34.5 µM
C[C@]12CC[C@@H]3c4ccc(O)cc4CC[C@H]3[C@@H]1CC[C@H]2O 42 µM
Cc1oc2c(NC(=O)c3c(Cl)cccc3Cl)cccc2c1C(C)(C)O 47.6 µM
COc1cc(C(=O)NC2CCN(C)CC2)ccc1Nc1ncc2c(n1)N(C1CCCC1)CC(F)(F)C(=O)N2C 2.26 µM
